From PubChem BioAssay AID1159580 (chemical genetic matrix, 2015)
The whole screen tested about 5,500 compounds, of which about 2,000 (36%) were called active. Not shown: some 18% with an inconclusive outcome. Rule as the data show it: active = normalized growth mostly below about 0.91 (no sharp cut-off); inconclusive = no clear call, values can overlap the other calls; inactive = mostly above about 0.92. This is one part of the list.

Test: chemical genetic growth profiling, strain panel (AID 1159580);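 also: tested at 20 µM; growth read once vehicle control cultures reached saturation at 30 °C; 1 = growth at the plate median or of vehicle wells; lower values mean less growth of the strain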
Conditions: growth OD

Measured: normalized growth

CO[C@@]12[C@@H]3NC3CN1C1=C(C(=O)C(N)=C(C)C1=O)[C@@H]2COC(N)=O (some centres not stated)
inactive: S. cerevisiae deletion strains, locus YJR075W, strain HOC1, active compounds read low 0.995 | S. cerevisiae deletion strains, locus YKL009W, strain mrt4, active compounds read low 0.964 | S. cerevisiae deletion strains, locus YKL068W, active compounds read low 0.984 | S. cerevisiae deletion strains, locus YKL085W, strain MDH1 (second series), active compounds read low 0.983 | S. cerevisiae deletion strains, locus YKL085W, strain MDH1, active compounds read low 0.983 | S. cerevisiae deletion strains, locus YKL160W, strain elf1, active compounds read low 0.974 | S. cerevisiae deletion strains, locus YKL190W, strain CNB1, active compounds read low 1 | S. cerevisiae deletion strains, locus YKR001C, strain vps1, active compounds read low 0.982 | S. cerevisiae deletion strains, locus YKR026C, strain gcn3, active compounds read low 0.964 | S. cerevisiae deletion strains, locus YKR091W, strain srl3, active compounds read low 0.959 | S. cerevisiae deletion strains, locus YLL001W, strain dnm1, active compounds read low 0.929 | S. cerevisiae deletion strains, locus YLL026W, active compounds read low 0.977 | S. cerevisiae deletion strains, locus YLL041C, strain sdh2, active compounds read low 0.977 | S. cerevisiae deletion strains, locus YLR027C, strain aat2, active compounds read low 0.953 | S. cerevisiae deletion strains, locus YLR039C, strain RIC1, active compounds read low 1.01 | S. cerevisiae deletion strains, locus YLR058C, strain SHM2, active compounds read low 0.999 | S. cerevisiae deletion strains, locus YLR102C, strain apc9, active compounds read low 0.986 | S. cerevisiae deletion strains, locus YLR113W, strain HOG1, active compounds read low 0.973 | S. cerevisiae deletion strains, locus YLR221C, strain rsa3, active compounds read low 1.01 | S. cerevisiae deletion strains, locus YLR258W, strain gsy2, active compounds read low 0.992 | S. cerevisiae deletion strains, locus YLR262C, strain YPT6 (second series), active compounds read low 0.938 | S. cerevisiae deletion strains, locus YLR262C, strain YPT6, active compounds read low 0.947 | S. cerevisiae deletion strains, locus YLR268W, strain sec22, active compounds read low 1.01 | S. cerevisiae deletion strains, locus YLR320W, strain mms22, active compounds read low 1.01 | S. cerevisiae deletion strains, locus YLR330W, strain CHS5, active compounds read low 0.987 | S. cerevisiae deletion strains, locus YLR342W, strain FKS1 (second series), active compounds read low 1 | S. cerevisiae deletion strains, locus YLR342W, strain FKS1, active compounds read low 0.952 | S. cerevisiae deletion strains, locus YLR357W, strain rsc2, active compounds read low 0.961 | S. cerevisiae deletion strains, locus YLR370C, strain arc18, active compounds read low 0.96 | S. cerevisiae deletion strains, locus YLR371W, strain rom2, active compounds read low 0.961 | S. cerevisiae deletion strains, locus YLR384C, strain iki3, active compounds read low 0.953 | S. cerevisiae deletion strains, locus YLR418C, strain cdc73, active compounds read low 1.05 | S. cerevisiae deletion strains, locus YML016C, strain PPZ1, active compounds read low 1 | S. cerevisiae deletion strains, locus YML032C, strain rad52, active compounds read low 0.96 | S. cerevisiae deletion strains, locus YML120C, strain ndi1, active compounds read low 0.94 | S. cerevisiae deletion strains, locus YML124C, strain tub3, active compounds read low 0.979 | S. cerevisiae deletion strains, locus YMR058W, strain fet3, active compounds read low 0.942 | S. cerevisiae deletion strains, locus YMR078C, strain ctf18, active compounds read low 0.975 | S. cerevisiae deletion strains, locus YMR125W, strain sto1, active compounds read low 0.982 | S. cerevisiae deletion strains, locus YMR129W, active compounds read low 0.975 | S. cerevisiae deletion strains, locus YMR205C, strain PFK2, active compounds read low 0.996 | S. cerevisiae deletion strains, locus YMR223W, strain ubp8, active compounds read low 0.977 | S. cerevisiae deletion strains, locus YMR231W, strain pep5, active compounds read low 0.949 | S. cerevisiae deletion strains, locus YMR263W, strain SAP30, active compounds read low 1.01 | S. cerevisiae deletion strains, locus YMR307W, strain GAS1, active compounds read low 1.02 | S. cerevisiae deletion strains, locus YNL067W, strain RPL9B, active compounds read low 1.02 | S. cerevisiae deletion strains, locus YNL071W, strain lat1, active compounds read low 0.971 | S. cerevisiae deletion strains, locus YNL128W, strain TEP1, active compounds read low 1 | S. cerevisiae deletion strains, locus YNL153C, strain GIM3, active compounds read low 1.03 | S. cerevisiae deletion strains, locus YNL183C, strain NPR1, active compounds read low 0.94 | S. cerevisiae deletion strains, locus YNL209W, strain ssb2, active compounds read low 0.972 | S. cerevisiae deletion strains, locus YNL233W, strain BNI4, active compounds read low 1.05 | S. cerevisiae deletion strains, locus YNL248C, strain rpa49, active compounds read low 0.99 | S. cerevisiae deletion strains, locus YNL250W, strain rad50, active compounds read low 0.975 | S. cerevisiae deletion strains, locus YNL271C, strain bni1, active compounds read low 0.979 | S. cerevisiae deletion strains, locus YNL298W, strain CLA4, active compounds read low 0.978 | S. cerevisiae deletion strains, locus YNL307C, strain MCK1, active compounds read low 0.979 | S. cerevisiae deletion strains, locus YNL322C, strain KRE1 (second series), active compounds read low 0.945 | S. cerevisiae deletion strains, locus YNL322C, strain KRE1, active compounds read low 0.997 | S. cerevisiae deletion strains, locus YNR049C, strain mso1, active compounds read low 0.978 | S. cerevisiae deletion strains, locus YNR052C, strain pop2, active compounds read low 0.96 | S. cerevisiae deletion strains, locus YOL006C, strain TOP1, active compounds read low 1.04 | S. cerevisiae deletion strains, locus YOL012C, strain htz1 0.963 | S. cerevisiae deletion strains, locus YOL147C, strain pex11, active compounds read low 0.984 | S. cerevisiae deletion strains, locus YOR001W, strain rrp6, active compounds read low 0.946 | S. cerevisiae deletion strains, locus YOR061W, strain CKA2, active compounds read low 1.01 | S. cerevisiae deletion strains, locus YOR069W, strain VPS5, active compounds read low 1 | S. cerevisiae deletion strains, locus YOR070C, strain gyp1, active compounds read low 0.993 | S. cerevisiae deletion strains, locus YOR080W, strain dia2, active compounds read low 0.968 | S. cerevisiae deletion strains, locus YOR083W, strain WHI5, active compounds read low 0.94 | S. cerevisiae deletion strains, locus YOR106W, strain vam3, active compounds read low 0.929 | S. cerevisiae deletion strains, locus YOR136W, strain idh2, active compounds read low 0.981 | S. cerevisiae deletion strains, locus YOR144C, strain elg1, active compounds read low 0.985 | S. cerevisiae deletion strains, locus YOR184W, strain ser1, active compounds read low 0.948 | S. cerevisiae deletion strains, locus YOR231W, strain MKK1, active compounds read low 0.982 | S. cerevisiae deletion strains, locus YOR265W, strain rbl2, active compounds read low 0.963 | S. cerevisiae deletion strains, locus YOR270C, strain vph1, active compounds read low 1 | S. cerevisiae deletion strains, locus YOR290C, strain snf2, active compounds read low 0.998 | S. cerevisiae deletion strains, locus YOR316C, strain cot1, active compounds read low 0.994 | S. cerevisiae deletion strains, locus YPL051W, strain arl3, active compounds read low 0.985 | S. cerevisiae deletion strains, locus YPL055C, strain LGE1, active compounds read low 1.02 | S. cerevisiae deletion strains, locus YPL078C, strain atp4, active compounds read low 0.921 | S. cerevisiae deletion strains, locus YPL106C, strain sse1, active compounds read low 0.951 | S. cerevisiae deletion strains, locus YPL240C, strain hsp82, active compounds read low 0.979 | S. cerevisiae deletion strains, locus YPL241C, strain CIN2, active compounds read low 0.998 | S. cerevisiae deletion strains, locus YPL256C, strain CLN2, active compounds read low 0.971 | S. cerevisiae deletion strains, locus YPR119W, strain clb2, active compounds read low 0.995 | S. cerevisiae deletion strains, locus YPR141C, strain kar3, active compounds read low 0.983 | S. cerevisiae deletion strains, locus YPR163C, strain tif3, active compounds read low 0.966 | S. cerevisiae deletion strains, locus YPR167C, strain met16, active compounds read low 0.987 | S. cerevisiae deletion strains, strain wtn01, active compounds read low 1.02 | S. cerevisiae strains, strain wild type, active compounds read low 0.997
